Experimental data published in PubChem BioAssay (NCI).
About 83,000 compounds went through this panel and 20% of them were active in at least one assay; those are over-represented in the sample as a whole.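 Results are percent growth after 48 hours of single-concentration exposure. 100 means growth as in untreated cells, lower positive values show inhibition; negative values down to -100 show cell death.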 Calls of active or inactive are those of the source. How the source made its calls: active means growth percent below 10; inactive means the rest.

Tests used:
Experiment in all cases: NCI-60 one-dose screen, 48 h (100 = growth as untreated, 0 = no growth, -100 = all killed)
DU-145 prostate = settings: 10 µM unless noted
K-562 leukemia = settings: 10 µM unless noted
MALME-3M melanoma = settings: 10 µM unless noted
RXF 393 renal = settings: 10 µM unless noted
SF-268 CNS = settings: 10 µM unless noted
SF-295 CNS = settings: 10 µM unless noted
SF-539 CNS = settings: 10 µM unless noted
UACC-257 melanoma = settings: 10 µM
M14 melanoma = settings: 10 µM unless noted
MDA-MB-231 breast = settings: 10 µM unless noted

Measured: growth

NC(=S)NN=C1CCCCC1
inactive: DU-145 prostate 95.1% | K-562 leukemia 40.1% | MALME-3M melanoma 91.6% | RXF 393 renal 109% | SF-268 CNS 93.5% | SF-295 CNS 92.8% | SF-539 CNS 99.7% | UACC-257 melanoma 73.3% | M14 melanoma 81.2%

COc1cccc2cc(-c3cc4ccccc4[nH]3)c(=NC(=O)c3ccc(Cl)cc3)oc12
inactive: DU-145 prostate 85.5% | K-562 leukemia 39.7% | MALME-3M melanoma 58.5% | MDA-MB-231 breast 54.3% | SF-268 CNS 53.5% | SF-295 CNS 67.3% | SF-539 CNS 58.2%
active: M14 melanoma -28.9%

c1ccn2nnnc2c1
inactive: DU-145 prostate 103% | K-562 leukemia 97.5% | MALME-3M melanoma 98.5% | RXF 393 renal 110% | SF-268 CNS 101% | SF-295 CNS 101% | SF-539 CNS 95.5% | UACC-257 melanoma 101%
active: M14 melanoma -54.6%

O=C(CC(O)c1ccncc1)c1ccccc1 (configuration not stated)
inactive: K-562 leukemia 57.9% | MALME-3M melanoma 91.9% | SF-268 CNS 74.9% | SF-295 CNS 51.8% | UACC-257 melanoma 83.1% | M14 melanoma 90.8%
active: DU-145 prostate 3.98% | RXF 393 renal -69.4% | SF-539 CNS 8.03%

Cc1oc2nc[nH]c(=O)c2c1C(=O)/C=C/c1ccc(Cl)cc1Cl
inactive: DU-145 prostate 78.2% | K-562 leukemia 17.8% | MALME-3M melanoma 99.9% | MDA-MB-231 breast 89% | SF-268 CNS 94.6% | SF-295 CNS 104% | SF-539 CNS 93.3% | M14 melanoma 93.9%

Cc1ccc(S(=O)(=O)N2CCC(C(=O)Nc3ccc(F)cc3F)CC2)cc1
inactive: DU-145 prostate 97.4% | K-562 leukemia 91.7% | MALME-3M melanoma 104% | MDA-MB-231 breast 87.1% | SF-268 CNS 111% | SF-295 CNS 81.8% | SF-539 CNS 97.5% | M14 melanoma 102%

CCN1C(=O)N(CC)C2C1NN=c1s/c(=C\c3ccccn3)c(=O)n12 (configuration not stated)
inactive: MALME-3M melanoma 22.4% | MDA-MB-231 breast 45.5% | SF-268 CNS 74.2% | M14 melanoma 13%
active: DU-145 prostate 9.45% | K-562 leukemia 8.75% | SF-295 CNS 3.21% | SF-539 CNS -19.8%

Cc1oc2nc[nH]c(=O)c2c1C(=O)/C=C/c1ccc(Cl)cc1
active: DU-145 prostate 6.76% | K-562 leukemia -63.2%
inactive: MALME-3M melanoma 71% | MDA-MB-231 breast 22.3% | SF-268 CNS 50.1% | SF-295 CNS 77% | SF-539 CNS 14.5% | M14 melanoma 82.3%

c1cncc(CNc2ccccc2-c2nnc(Nc3ccc4c(c3)OCCO4)o2)c1
active: DU-145 prostate -5.96% | SF-539 CNS 4.68%
inactive: K-562 leukemia 14.2% | MALME-3M melanoma 80.2% | MDA-MB-231 breast 26.4% | SF-268 CNS 18.7% | SF-295 CNS 12.2% | M14 melanoma 12.7%

O=C(Nc1ccccc1)OCC1OCOC(COC(=O)Nc2ccccc2)C1OC(=O)Nc1ccccc1 (configuration not stated)
inactive: DU-145 prostate 43.7% | K-562 leukemia 57.9% | MALME-3M melanoma 72.2% | RXF 393 renal 37% | SF-268 CNS 39.8% | SF-295 CNS 90.5% | SF-539 CNS 72.4% | UACC-257 melanoma 102% | M14 melanoma 16.2%

CCCCC(N)(C(=O)O)C1CCCC1 (configuration not stated)
inactive: DU-145 prostate 122% | MALME-3M melanoma 127% | MDA-MB-231 breast 105% | RXF 393 renal 106% | SF-268 CNS 107% | SF-295 CNS 98.8% | SF-539 CNS 96.7% | UACC-257 melanoma 87.2% | M14 melanoma 107%

CC(=O)Nc1ccc(S(=O)(=O)N2C(=O)CCC2C(=O)Nc2ccccc2)cc1 (configuration not stated)
active: SF-295 CNS 1.91% | SF-539 CNS -22%
inactive: DU-145 prostate 50.2% | K-562 leukemia 11.8% | MDA-MB-231 breast 25.6% | RXF 393 renal 57.7% | SF-268 CNS 61.9% | UACC-257 melanoma 33.7% | M14 melanoma 10.3%

CN=S(=O)(NC(=O)c1ccc(Cl)cc1Cl)c1ccc(Br)s1 (configuration not stated)
inactive: DU-145 prostate 111% | K-562 leukemia 104% | MDA-MB-231 breast 104% | RXF 393 renal 103% | SF-268 CNS 109% | SF-295 CNS 101% | SF-539 CNS 97% | UACC-257 melanoma 92.5% | M14 melanoma 106%

CCN(Cc1ccccc1)c1ccc(SC#N)cc1
inactive: DU-145 prostate 98.3% | K-562 leukemia 41% | MALME-3M melanoma 88% | RXF 393 renal 47.6% | SF-268 CNS 83.8% | SF-295 CNS 95.3% | SF-539 CNS 82.2% | UACC-257 melanoma 107% | M14 melanoma 89.2%

CC(=O)C1CCC(C)=CC1=O (configuration not stated)
inactive: DU-145 prostate 114% | MALME-3M melanoma 93.4% | MDA-MB-231 breast 104% | RXF 393 renal 113% | SF-268 CNS 99.1% | SF-295 CNS 101% | SF-539 CNS 99.6% | UACC-257 melanoma 92.8% | M14 melanoma 97.5%

NC(C(=O)O)C(O)c1ccc(OCc2ccccc2)c(OCc2ccccc2)c1 (configuration not stated)
inactive: DU-145 prostate 107% | K-562 leukemia 95.6% | MALME-3M melanoma 114% | RXF 393 renal 100% | SF-268 CNS 97.4% | SF-295 CNS 97.8% | SF-539 CNS 97.2% | M14 melanoma 97.4%

COc1cc(NS(C)(=O)=O)ccc1Nc1c2ccc([N+](=O)[O-])cc2nc2c(C)cccc12
active: DU-145 prostate -13.1% | K-562 leukemia 4.57% | SF-268 CNS 7.28% | SF-295 CNS -43.7% | SF-539 CNS -13.7% | UACC-257 melanoma 2.11%
inactive: MALME-3M melanoma 14.4% | RXF 393 renal 10.4% | M14 melanoma 22.6%

Cc1ccc(S(=O)(=O)OC2COCOC2C(OS(=O)(=O)c2ccc(C)cc2)C2OCOCC2OS(=O)(=O)c2ccc(C)cc2)cc1 (configuration not stated)
inactive: DU-145 prostate 111% | K-562 leukemia 100% | MALME-3M melanoma 98.1% | RXF 393 renal 114% | SF-268 CNS 106% | SF-295 CNS 104% | SF-539 CNS 98.9% | UACC-257 melanoma 97.2% | M14 melanoma 112%

CC(=O)Nc1ccc(S(=O)(=O)N2C(=O)CCC2C(=O)Nc2ccc(Br)cc2)cc1 (configuration not stated)
inactive: DU-145 prostate 44.2% | MDA-MB-231 breast 34.4% | RXF 393 renal 57.4% | SF-268 CNS 47.6% | SF-295 CNS 13.1% | SF-539 CNS 42.1% | UACC-257 melanoma 30.4% | M14 melanoma 36.9%
active: K-562 leukemia 0.475%

CCC(c1ccc(OC)cc1)C(CC)c1ccc(OCC[N+](C)(C)C)cc1 (configuration not stated)
inactive: DU-145 prostate 91.9% | K-562 leukemia 24.7% | MALME-3M melanoma 58% | RXF 393 renal 99.6% | SF-268 CNS 40.8% | SF-295 CNS 78.6% | SF-539 CNS 41.9% | M14 melanoma 64%

Cc1cc(C)c(NC(=O)c2sc3nc4c(cc3c2N)CN(Cc2ccccc2)CC4)c(C)c1
active: K-562 leukemia 9.63% | SF-539 CNS 8.37%
inactive: DU-145 prostate 27.6% | MDA-MB-231 breast 44% | RXF 393 renal 26.1% | SF-268 CNS 36.5% | SF-295 CNS 21.9% | UACC-257 melanoma 48% | M14 melanoma 40.2%

CNC(C)=O
inactive: DU-145 prostate 99.5% | K-562 leukemia 90.3% | MALME-3M melanoma 86.1% | RXF 393 renal 105% | SF-268 CNS 98.4% | SF-295 CNS 93.7% | SF-539 CNS 89.8% | UACC-257 melanoma 102% | M14 melanoma 108%

Nc1nc(-c2ccccc2)cs1
inactive: DU-145 prostate 104% | K-562 leukemia 114% | MDA-MB-231 breast 104% | RXF 393 renal 120% | SF-268 CNS 96.4% | SF-295 CNS 104% | SF-539 CNS 99.1% | UACC-257 melanoma 98.5% | M14 melanoma 97.2%

O=S(=O)(NCCNc1nccc(-c2c(-c3ccccc3)nc3sccn23)n1)c1ccc(O)cc1
inactive: DU-145 prostate 46% | K-562 leukemia 35.9% | MDA-MB-231 breast 50% | RXF 393 renal 45.9% | SF-268 CNS 46.5% | SF-295 CNS 47.3% | SF-539 CNS 59.2% | UACC-257 melanoma 82.4% | M14 melanoma 35.7%

CCN(CC)c1cc(/C=C/c2ccc(OC)c(OC)c2)nc2cc(F)c(F)cc12
active: MALME-3M melanoma 4.61% | MDA-MB-231 breast 8.74% | RXF 393 renal -58.7% | SF-268 CNS 7.33% | SF-295 CNS -66% | SF-539 CNS 4.7%
inactive: DU-145 prostate 71.8% | UACC-257 melanoma 87.7% | M14 melanoma 74.6%

CCCCCCCCCCCCOB(OCCCCCCCCCCCC)OCCCCCCCCCCCC
inactive: DU-145 prostate 100% | K-562 leukemia 92.5% | MALME-3M melanoma 90.4% | RXF 393 renal 114% | SF-268 CNS 97.2% | SF-295 CNS 104% | SF-539 CNS 106% | UACC-257 melanoma 95.4% | M14 melanoma 117%

O=[N+]([O-])c1cc(S(=O)(=O)OCC2CO2)ccc1Cl (configuration not stated)
inactive: DU-145 prostate 101% | MALME-3M melanoma 98.1% | MDA-MB-231 breast 132% | RXF 393 renal 103% | SF-268 CNS 94.3% | SF-295 CNS 101% | SF-539 CNS 106% | UACC-257 melanoma 100% | M14 melanoma 95.1%

CCC(=O)Oc1cc(/C=C/C(=O)O[C@H]2C[C@H]3CN4CCc5c([nH]c6cc(OC)ccc56)[C@@H]4C[C@@H]3[C@@H](C(=O)OC)[C@@H]2OC)ccc1OC
inactive: DU-145 prostate 82.9% | K-562 leukemia 39.7% | MDA-MB-231 breast 49.7% | RXF 393 renal 57.9% | SF-268 CNS 74.8% | SF-295 CNS 106% | SF-539 CNS 84.6% | UACC-257 melanoma 74.9% | M14 melanoma 82.5%

CC(=O)Nc1ccc(S(=O)(=O)NC(CCC(=O)Nc2ccc(Cl)cc2)C(=O)O)cc1 (configuration not stated)
inactive: DU-145 prostate 102% | K-562 leukemia 77.4% | MDA-MB-231 breast 95% | RXF 393 renal 108% | SF-268 CNS 102% | SF-295 CNS 98.8% | SF-539 CNS 99.2% | UACC-257 melanoma 98% | M14 melanoma 99.2%

COc1ccc(/C=C/C(=O)c2cccc(B(O)O)c2)cc1O
inactive: MDA-MB-231 breast 48.2% | RXF 393 renal 41.5% | SF-268 CNS 47.8% | SF-295 CNS 87.4% | UACC-257 melanoma 75% | M14 melanoma 70.6%
active: DU-145 prostate -10% | K-562 leukemia 8.39% | SF-539 CNS 0.0331%
